# Data published in paper PMC7862700, “An all-to-all approach to the identification of sequence-specific readers for epigenetic DNA modifications on cytosine”.
# Key:
# Experiment in all cases: DAPPL (digital affinity profiling via proximity ligation, sequencing); 10 mM Tris-HCl pH 7.5, 50 mM NaCl, 1 mM DTT, 4% glycerol, room temperature, 30 min; GST-TFs on glutathione beads, 16-mer random dsDNA library, 0.1% formaldehyde crosslink after washing; high values mean tight binding
# Conditions in all cases: protein: recombinant; tags: N-terminal GST; dsDNA, one strand shown
# [1] = molecular target: T1, FLI1 (Homo sapiens, UniProt Q01543 1-452)
# T1 sequence: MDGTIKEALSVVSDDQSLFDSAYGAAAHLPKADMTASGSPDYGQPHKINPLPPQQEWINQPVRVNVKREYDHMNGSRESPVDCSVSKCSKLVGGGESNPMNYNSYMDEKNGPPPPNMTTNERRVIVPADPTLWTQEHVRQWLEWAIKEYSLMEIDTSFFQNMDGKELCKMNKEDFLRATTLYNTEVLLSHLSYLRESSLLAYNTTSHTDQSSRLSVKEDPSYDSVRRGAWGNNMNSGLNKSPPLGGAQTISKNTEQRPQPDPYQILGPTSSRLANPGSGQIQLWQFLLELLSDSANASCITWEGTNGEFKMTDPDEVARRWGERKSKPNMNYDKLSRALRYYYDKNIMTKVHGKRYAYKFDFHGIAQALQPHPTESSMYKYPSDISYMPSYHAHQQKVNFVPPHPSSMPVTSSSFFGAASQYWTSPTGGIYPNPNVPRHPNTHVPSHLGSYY
# Method in brief: (§1)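 Binding signal is each hexamer's read frequency for a factor divided by its frequency in the tag-only sample. The factors were GST-fused human transcription factors from yeast, captured on glutathione beads, DNA-barcoded and pooled with that sample. Pools were incubated with 200 nmole of a random double-stranded 16-mer DNA library in Tris/NaCl/DTT/glycerol buffer at room temperature for 30 min, then washed, crosslinked with 0.1% formaldehyde, proximity-ligated with BsaI/T4 ligase (1 h, 37 °C), PCR-amplified and sequenced on an Illumina NextSeq500.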
# [2] = molecular target: T2, ELK1 (Homo sapiens, UniProt P19419 1-428)
# T2 sequence: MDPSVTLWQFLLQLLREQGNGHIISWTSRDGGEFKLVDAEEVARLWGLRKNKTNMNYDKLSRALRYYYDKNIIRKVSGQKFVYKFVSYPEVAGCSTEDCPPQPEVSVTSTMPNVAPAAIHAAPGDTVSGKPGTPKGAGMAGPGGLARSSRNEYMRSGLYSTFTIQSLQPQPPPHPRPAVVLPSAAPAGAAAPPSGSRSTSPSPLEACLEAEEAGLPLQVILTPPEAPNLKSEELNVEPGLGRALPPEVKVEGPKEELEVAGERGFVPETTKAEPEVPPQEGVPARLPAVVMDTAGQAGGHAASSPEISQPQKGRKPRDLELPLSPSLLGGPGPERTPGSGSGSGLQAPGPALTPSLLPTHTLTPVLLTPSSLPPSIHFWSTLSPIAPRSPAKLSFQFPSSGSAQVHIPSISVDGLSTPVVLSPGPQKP
# Method in brief: as §1
# [3] = molecular target: T3, GABPA (Homo sapiens, UniProt Q06546 1-454)
# T3 sequence: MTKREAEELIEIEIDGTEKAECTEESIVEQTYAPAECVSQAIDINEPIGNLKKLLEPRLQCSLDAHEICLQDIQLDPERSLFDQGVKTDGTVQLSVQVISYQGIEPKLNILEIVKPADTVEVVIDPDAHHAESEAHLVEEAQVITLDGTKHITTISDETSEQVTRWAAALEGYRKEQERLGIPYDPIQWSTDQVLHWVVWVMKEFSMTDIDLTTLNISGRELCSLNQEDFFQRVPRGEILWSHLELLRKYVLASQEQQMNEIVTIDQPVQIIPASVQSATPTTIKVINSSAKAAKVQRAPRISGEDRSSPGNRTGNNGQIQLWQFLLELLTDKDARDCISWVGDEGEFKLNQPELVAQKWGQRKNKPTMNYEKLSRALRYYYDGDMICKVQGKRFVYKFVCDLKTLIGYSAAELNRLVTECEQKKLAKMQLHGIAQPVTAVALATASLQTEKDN
# Method in brief: as §1
# [4] = molecular target: T4, ERG (Homo sapiens, UniProt P11308 1-479)
# T4 sequence: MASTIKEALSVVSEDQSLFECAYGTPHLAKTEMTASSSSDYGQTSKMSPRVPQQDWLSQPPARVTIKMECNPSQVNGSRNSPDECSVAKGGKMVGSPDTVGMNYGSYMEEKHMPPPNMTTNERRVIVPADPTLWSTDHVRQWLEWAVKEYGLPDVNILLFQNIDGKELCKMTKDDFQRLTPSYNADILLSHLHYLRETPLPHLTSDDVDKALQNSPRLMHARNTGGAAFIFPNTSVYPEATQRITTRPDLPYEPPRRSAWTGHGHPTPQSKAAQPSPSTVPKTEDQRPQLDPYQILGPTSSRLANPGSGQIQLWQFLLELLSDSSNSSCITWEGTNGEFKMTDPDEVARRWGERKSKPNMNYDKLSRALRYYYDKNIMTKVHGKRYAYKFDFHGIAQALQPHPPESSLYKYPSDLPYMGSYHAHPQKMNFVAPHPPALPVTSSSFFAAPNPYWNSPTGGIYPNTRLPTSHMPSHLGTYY
# Method in brief: as §1
# [5] = molecular target: ELF1 (Homo sapiens, UniProt P32519 1-619)
# Sequence of ELF1 (P32519 whole entry): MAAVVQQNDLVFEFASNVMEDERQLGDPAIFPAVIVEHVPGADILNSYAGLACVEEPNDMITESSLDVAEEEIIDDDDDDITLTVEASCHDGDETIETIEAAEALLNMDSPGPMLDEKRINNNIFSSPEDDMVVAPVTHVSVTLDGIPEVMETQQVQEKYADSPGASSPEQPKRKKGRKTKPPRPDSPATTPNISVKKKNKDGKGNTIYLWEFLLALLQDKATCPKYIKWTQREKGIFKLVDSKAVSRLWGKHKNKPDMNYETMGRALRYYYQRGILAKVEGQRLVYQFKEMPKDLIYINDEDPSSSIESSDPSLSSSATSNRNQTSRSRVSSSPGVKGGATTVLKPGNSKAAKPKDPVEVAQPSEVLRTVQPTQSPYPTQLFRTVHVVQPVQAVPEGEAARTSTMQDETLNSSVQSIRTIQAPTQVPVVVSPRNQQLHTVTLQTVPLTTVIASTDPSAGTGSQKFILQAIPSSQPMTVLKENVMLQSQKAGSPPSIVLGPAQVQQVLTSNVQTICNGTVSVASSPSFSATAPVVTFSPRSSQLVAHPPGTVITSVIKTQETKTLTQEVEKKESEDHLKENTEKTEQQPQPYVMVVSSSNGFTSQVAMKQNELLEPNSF
# Method in brief: as §1
# [6] = molecular target: T5, EHF (Homo sapiens, UniProt Q9NZC4 1-300)
# T5 sequence: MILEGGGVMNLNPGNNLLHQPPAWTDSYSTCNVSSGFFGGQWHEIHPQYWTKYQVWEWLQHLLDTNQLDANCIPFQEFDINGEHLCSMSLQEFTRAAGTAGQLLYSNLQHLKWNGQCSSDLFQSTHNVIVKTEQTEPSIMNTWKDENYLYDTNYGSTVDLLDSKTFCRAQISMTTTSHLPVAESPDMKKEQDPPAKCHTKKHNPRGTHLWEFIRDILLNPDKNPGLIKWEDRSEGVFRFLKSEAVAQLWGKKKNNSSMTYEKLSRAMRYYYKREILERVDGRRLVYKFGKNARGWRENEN
# Method in brief: as §1
# [7] = molecular target: SPI1 (Homo sapiens, UniProt P17947 1-270)
# Method in brief: as §1
# [8] = molecular target: SPIB (Homo sapiens, UniProt Q01892 1-262)
# Sequence of SPIB (Q01892 whole entry): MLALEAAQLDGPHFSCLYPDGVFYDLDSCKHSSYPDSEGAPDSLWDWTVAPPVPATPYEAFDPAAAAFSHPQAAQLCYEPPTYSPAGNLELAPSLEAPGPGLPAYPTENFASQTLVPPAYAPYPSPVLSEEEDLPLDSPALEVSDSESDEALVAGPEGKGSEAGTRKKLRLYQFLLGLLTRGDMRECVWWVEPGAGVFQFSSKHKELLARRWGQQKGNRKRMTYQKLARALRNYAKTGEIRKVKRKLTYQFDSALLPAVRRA
# Method in brief: as §1
# [9] = molecular target: T6, FEV (Homo sapiens, UniProt Q99581 1-238)
# T6 sequence: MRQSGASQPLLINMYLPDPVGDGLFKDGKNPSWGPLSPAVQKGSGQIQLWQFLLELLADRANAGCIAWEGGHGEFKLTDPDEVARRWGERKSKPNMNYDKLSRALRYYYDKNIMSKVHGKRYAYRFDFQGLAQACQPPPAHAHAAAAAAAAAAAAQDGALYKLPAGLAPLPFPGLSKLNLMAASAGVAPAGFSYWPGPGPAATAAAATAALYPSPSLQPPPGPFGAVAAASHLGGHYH
# Method in brief: as §1
# [10] = molecular target: ETV5 (Homo sapiens, UniProt P41161 1-510)
# Sequence of ETV5 (P41161 whole entry): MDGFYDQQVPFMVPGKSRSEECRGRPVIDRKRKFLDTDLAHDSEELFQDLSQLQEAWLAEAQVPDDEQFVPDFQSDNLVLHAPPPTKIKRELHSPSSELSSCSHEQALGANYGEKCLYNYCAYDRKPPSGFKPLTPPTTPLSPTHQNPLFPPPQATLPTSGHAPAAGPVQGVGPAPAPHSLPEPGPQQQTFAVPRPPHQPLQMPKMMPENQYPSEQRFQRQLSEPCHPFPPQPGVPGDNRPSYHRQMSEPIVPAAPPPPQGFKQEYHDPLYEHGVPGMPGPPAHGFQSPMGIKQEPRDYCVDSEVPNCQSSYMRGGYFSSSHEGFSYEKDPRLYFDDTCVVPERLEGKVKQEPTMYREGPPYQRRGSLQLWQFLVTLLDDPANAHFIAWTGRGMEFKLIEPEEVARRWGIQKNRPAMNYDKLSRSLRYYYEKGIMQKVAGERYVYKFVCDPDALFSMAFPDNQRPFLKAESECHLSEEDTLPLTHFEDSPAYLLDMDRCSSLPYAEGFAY
# Method in brief: as §1
# [11] = molecular target: ELF4 (Homo sapiens, UniProt Q99607 1-663)
# Sequence of ELF4 (Q99607 whole entry): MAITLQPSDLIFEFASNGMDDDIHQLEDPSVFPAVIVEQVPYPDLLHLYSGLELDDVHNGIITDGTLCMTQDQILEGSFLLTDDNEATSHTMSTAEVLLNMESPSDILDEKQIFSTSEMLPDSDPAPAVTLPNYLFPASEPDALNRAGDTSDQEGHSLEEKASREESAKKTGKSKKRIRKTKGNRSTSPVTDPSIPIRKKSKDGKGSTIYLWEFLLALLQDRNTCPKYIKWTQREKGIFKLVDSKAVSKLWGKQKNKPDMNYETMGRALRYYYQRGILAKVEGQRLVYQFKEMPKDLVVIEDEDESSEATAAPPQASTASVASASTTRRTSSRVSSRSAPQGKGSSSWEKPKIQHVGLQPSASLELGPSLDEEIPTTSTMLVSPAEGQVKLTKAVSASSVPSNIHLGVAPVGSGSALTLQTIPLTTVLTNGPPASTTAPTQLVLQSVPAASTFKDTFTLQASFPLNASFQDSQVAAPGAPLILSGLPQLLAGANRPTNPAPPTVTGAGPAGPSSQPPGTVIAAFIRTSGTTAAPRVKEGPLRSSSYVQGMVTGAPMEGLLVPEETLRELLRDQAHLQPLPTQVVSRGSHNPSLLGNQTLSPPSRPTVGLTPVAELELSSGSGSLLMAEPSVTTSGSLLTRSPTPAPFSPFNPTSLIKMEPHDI
# Method in brief: as §1
# [12] = molecular target: T7, ETV2 (Homo sapiens, UniProt O00321 1-342)
# T7 sequence: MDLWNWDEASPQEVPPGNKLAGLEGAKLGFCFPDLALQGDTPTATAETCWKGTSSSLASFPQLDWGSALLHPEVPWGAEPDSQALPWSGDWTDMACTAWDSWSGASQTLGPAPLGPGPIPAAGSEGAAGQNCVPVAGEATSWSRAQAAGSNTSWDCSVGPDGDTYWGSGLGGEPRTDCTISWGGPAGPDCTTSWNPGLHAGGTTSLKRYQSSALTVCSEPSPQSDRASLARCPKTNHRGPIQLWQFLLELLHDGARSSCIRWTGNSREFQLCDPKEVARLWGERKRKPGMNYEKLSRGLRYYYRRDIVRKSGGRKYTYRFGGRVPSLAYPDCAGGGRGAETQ
# Method in brief: as §1
# [13] = molecular target: ETV1 (Homo sapiens, UniProt P50549 1-477)
# Sequence of ETV1 (P50549 whole entry): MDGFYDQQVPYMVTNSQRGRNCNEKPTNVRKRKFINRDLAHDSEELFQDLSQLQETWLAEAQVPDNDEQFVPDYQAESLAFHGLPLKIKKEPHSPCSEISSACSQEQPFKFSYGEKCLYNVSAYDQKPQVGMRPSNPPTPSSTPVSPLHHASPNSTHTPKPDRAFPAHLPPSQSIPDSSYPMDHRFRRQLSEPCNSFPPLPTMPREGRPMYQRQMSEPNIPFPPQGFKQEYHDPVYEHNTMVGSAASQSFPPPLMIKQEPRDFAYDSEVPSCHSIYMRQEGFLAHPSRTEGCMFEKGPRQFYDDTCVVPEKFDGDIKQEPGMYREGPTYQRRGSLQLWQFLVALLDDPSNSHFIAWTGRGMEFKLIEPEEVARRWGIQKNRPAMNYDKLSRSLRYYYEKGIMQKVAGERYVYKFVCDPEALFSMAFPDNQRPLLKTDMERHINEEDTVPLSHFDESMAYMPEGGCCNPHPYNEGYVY
# Method in brief: as §1
# [14] = molecular target: T8, ERF (Homo sapiens, UniProt P50548 1-548)
# T8 sequence: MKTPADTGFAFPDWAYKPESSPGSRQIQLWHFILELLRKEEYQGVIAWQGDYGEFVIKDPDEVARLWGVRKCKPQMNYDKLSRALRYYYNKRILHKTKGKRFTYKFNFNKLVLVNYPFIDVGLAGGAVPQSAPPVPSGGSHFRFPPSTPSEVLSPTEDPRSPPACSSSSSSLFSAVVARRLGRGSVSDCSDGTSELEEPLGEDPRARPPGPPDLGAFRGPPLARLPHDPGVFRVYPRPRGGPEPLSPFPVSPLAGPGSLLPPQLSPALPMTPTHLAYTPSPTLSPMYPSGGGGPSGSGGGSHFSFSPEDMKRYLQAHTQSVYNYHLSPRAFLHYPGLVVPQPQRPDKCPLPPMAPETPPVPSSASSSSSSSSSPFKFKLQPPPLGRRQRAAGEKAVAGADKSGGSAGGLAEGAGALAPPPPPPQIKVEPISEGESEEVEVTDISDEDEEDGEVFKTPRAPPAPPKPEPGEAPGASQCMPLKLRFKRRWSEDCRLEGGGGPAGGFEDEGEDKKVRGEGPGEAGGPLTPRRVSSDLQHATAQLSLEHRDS
# Method in brief: as §1
# [15] = molecular target: T9, ETV3L (Homo sapiens, UniProt Q6ZN32 1-361)
# T9 sequence: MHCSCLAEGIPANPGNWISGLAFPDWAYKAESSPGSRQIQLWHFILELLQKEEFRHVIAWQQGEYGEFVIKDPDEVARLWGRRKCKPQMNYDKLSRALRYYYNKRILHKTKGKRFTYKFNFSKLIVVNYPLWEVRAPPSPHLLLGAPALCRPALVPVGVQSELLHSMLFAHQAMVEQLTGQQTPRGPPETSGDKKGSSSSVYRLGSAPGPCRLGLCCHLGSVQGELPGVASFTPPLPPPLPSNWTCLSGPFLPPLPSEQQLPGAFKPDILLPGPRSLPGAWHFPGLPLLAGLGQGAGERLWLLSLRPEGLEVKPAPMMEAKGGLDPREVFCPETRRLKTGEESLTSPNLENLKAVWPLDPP
# Method in brief: as §1
# [16] = molecular target: T10, ETS2 (Homo sapiens, UniProt P15036 1-469)
# T10 sequence: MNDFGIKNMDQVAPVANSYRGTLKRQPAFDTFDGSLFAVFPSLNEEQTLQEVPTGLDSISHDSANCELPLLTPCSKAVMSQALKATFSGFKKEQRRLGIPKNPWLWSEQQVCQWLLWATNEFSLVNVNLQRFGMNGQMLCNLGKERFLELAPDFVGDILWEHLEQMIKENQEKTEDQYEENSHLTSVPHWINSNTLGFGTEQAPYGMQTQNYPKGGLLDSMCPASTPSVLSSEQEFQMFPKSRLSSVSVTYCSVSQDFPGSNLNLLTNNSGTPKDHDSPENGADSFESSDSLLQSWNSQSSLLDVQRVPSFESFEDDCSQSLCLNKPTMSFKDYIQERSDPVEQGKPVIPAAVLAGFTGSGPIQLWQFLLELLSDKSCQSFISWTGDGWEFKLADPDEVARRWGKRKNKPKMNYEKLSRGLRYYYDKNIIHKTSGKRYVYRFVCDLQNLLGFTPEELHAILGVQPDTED
# Method in brief: as §1
# [17] = molecular target: T11, ETV7 (Homo sapiens, UniProt Q9Y603 1-341)
# T11 sequence: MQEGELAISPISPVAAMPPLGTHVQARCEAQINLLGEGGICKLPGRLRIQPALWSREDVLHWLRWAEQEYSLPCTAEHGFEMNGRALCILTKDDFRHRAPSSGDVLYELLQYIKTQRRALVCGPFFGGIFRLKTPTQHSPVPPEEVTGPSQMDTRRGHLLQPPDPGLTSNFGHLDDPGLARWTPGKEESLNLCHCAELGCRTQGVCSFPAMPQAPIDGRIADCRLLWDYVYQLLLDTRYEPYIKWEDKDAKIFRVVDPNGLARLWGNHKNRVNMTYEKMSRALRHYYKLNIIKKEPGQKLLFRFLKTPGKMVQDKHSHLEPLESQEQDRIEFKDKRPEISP
# Method in brief: as §1
# [18] = molecular target: T12, ETV3 (Homo sapiens, UniProt P41162-2 1-143)
# T12 sequence: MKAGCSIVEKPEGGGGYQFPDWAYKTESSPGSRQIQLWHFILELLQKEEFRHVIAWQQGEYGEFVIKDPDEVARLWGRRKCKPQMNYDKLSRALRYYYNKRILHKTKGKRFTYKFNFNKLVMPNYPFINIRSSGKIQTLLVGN
# Method in brief: as §1
# [19] = molecular target: ETV6 (Homo sapiens, UniProt P41212 1-452)
# Sequence of ETV6 (P41212 whole entry): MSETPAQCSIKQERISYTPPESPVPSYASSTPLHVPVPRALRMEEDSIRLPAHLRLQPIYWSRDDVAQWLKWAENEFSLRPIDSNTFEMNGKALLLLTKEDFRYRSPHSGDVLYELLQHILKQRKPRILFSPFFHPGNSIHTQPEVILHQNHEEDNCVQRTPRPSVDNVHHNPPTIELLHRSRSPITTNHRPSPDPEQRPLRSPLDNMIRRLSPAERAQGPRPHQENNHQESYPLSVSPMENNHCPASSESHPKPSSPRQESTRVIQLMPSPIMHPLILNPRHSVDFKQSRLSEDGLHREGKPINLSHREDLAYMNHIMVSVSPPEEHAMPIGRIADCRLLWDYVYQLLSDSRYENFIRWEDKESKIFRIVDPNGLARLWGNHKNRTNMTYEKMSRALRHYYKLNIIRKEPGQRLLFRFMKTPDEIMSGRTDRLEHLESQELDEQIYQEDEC
# Method in brief: as §1
sequence,measurement,setting,value
TGCCCA,binding signal,[1],"1.21 fold enrichment (6-mer frequency, TF over GST control)"
same,binding signal,[2],"1.23 fold enrichment (6-mer frequency, TF over GST control)"
same,binding signal,[3],"1.19 fold enrichment (6-mer frequency, TF over GST control)"
same,binding signal,[4],"1.14 fold enrichment (6-mer frequency, TF over GST control)"
same,binding signal,[5],"1.16 fold enrichment (6-mer frequency, TF over GST control)"
same,binding signal,[6],"1.08 fold enrichment (6-mer frequency, TF over GST control)"
same,binding signal,[7],"1.09 fold enrichment (6-mer frequency, TF over GST control)"
same,binding signal,[8],"1.12 fold enrichment (6-mer frequency, TF over GST control)"
same,binding signal,[9],"1.21 fold enrichment (6-mer frequency, TF over GST control)"
same,binding signal,[10],"1.2 fold enrichment (6-mer frequency, TF over GST control)"
same,binding signal,[11],"1.2 fold enrichment (6-mer frequency, TF over GST control)"
same,binding signal,[12],"1.1 fold enrichment (6-mer frequency, TF over GST control)"
same,binding signal,[13],"1.03 fold enrichment (6-mer frequency, TF over GST control)"
same,binding signal,[14],"1.12 fold enrichment (6-mer frequency, TF over GST control)"
same,binding signal,[15],"1.12 fold enrichment (6-mer frequency, TF over GST control)"
same,binding signal,[16],"1.12 fold enrichment (6-mer frequency, TF over GST control)"
same,binding signal,[17],"1.23 fold enrichment (6-mer frequency, TF over GST control)"
same,binding signal,[18],"1.15 fold enrichment (6-mer frequency, TF over GST control)"
same,binding signal,[19],"1.14 fold enrichment (6-mer frequency, TF over GST control)"
